From PubChem
The list is not random: actives were taken first. Their share in the collection is about 3.8%.
proKLK7 act = proKLK7 (human) activation, primary screen. 370,000 compounds, 0.9% hits. purified proKLK7, EDANS-DABCYL substrate fluorescence; 100% is mature enzyme control, 0% vehicle. activation, % at 7 µM. P49862;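 active = activation above the mean of all tested compounds plus 3 SD, computed per campaign excluding outliers beyond control limits, cut at about 13% in these data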
Target sequence (P49862 whole entry, looked up): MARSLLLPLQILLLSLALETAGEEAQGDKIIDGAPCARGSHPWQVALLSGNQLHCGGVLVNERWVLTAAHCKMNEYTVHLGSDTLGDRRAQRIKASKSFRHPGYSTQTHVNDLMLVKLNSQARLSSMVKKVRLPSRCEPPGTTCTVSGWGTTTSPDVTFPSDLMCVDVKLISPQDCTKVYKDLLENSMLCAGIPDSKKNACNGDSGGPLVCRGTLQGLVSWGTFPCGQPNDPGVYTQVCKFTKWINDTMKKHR
FGF22 binding = FGF22 (human) thermal shift binding; Q9HCT0; 340,000 compounds, 1.5% hits; recombinant FGF22 thermal shift, SYPRO orange fluorescence; percent of sucrose octasulfate shift, DMSO zero; activity (Tm shift, normalised), % at 9.99 µM; AID 651658;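 active = mean Tm shift, scaled 0 neutral to 100 positive control, at about 1.3% or above, every replicate too, limit read from the data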
Target sequence (Q9HCT0 whole entry, looked up): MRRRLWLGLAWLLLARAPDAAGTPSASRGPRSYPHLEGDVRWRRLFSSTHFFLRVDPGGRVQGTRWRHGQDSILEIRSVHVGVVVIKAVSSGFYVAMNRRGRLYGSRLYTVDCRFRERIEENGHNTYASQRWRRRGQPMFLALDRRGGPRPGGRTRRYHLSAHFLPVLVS
ADAM17 inh = inhibitors of human ADAM17 | P78536 | recombinant ADAM17, EDANS/DABCYL FRET peptide cleavage | inhibition, % at 6.95 µM | 370,000 compounds, 0.83% hits | AID 720648;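 active = inhibition above the mean of compounds lying between control limits plus 3 SD, set per campaign, cut at about 8.5% in these data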;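 also: 0% = DMSO-only wells as the low control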
Ecoli rRNA inh = inhibits bacterial ribosomal RNA function over humanized ribosomes. GFP signal change (wild-type ribosome), % (no concentration beside the values). 350,000 compounds, 1.6% hits. E. coli WT GFP vs humanized-ribosome RFP mutants, fluorescence, 24 h; hits give low values; DMSO median 0, no signal -100. AID 720706;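 active = significant combined selectivity score with lowered wild-type GFP, culture density cut under 30%, mutant RFP and density less affected; inactive = any of these conditions unmet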
ADAM10 inh = inhibits human ADAM10; recombinant ADAM10, EDANS/DABCYL FRET peptide cleavage, 3 h; O14672; inhibition, % at 7 µM; AID 720582; 370,000 compounds, 0.62% hits;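 active = inhibition above a per-campaign cutoff equal to the mean of compounds falling between control-based bounds plus 3 SD, cut at about 20% in these data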;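 also: 0% = DMSO wells while the 100% control is not disclosed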
* marks the source's active call; other numbers are inactive results.

COc1ccc2c3c(n(C)c2c1)[C@@H](CO)N(C)CC31CCN(C(=O)c2cccnc2)CC1 was read as FGF22 binding 0 and Ecoli rRNA inh 4.
`Cn1c(N)c(C(=O)COC(=O)c2ccc(Cl)nc2)c(=O)n(C)c1=O` gave proKLK7 act -1, FGF22 binding 43*, ADAM17 inh -2, Ecoli rRNA inh 9 and ADAM10 inh -11.
`CCC1=NN(C(=O)c2ccc(Br)cc2)C(O)(c2ccc(C)cc2)C1` (centres undefined) gave proKLK7 act -1, FGF22 binding 0, ADAM17 inh -2, Ecoli rRNA inh -30* and ADAM10 inh 1.
For COc1ccc(CNC(=O)CC2C[C@H](C(=O)N(C(C)C)C(C)C)[C@@]3(C)c4[nH]c5ccccc5c4CCN3C2=O)cc1OC (some centres undefined) the results were proKLK7 act 1, FGF22 binding 0, ADAM17 inh 0, Ecoli rRNA inh -2 and ADAM10 inh -1.
For CC(C)C(=O)Nc1cccc(-c2nc3ncccc3o2)c1 the results were proKLK7 act 0, FGF22 binding 0, ADAM17 inh -35, Ecoli rRNA inh -3 and ADAM10 inh -70.
For CC1=NN(c2ccccc2)C(=O)/C1=C\c1cn(CCC#N)nc1-c1ccc(Cl)cc1 the results were proKLK7 act 0, FGF22 binding 44*, ADAM17 inh 1, Ecoli rRNA inh 8 and ADAM10 inh 12.
Screening CC(C)(C)[S@](=O)N1Cc2cc(C(=O)NCc3ccncc3)nc(-c3cccc(-c4ccc(C#N)cc4)c3)c2[C@@H]1CCO returned FGF22 binding 0 and Ecoli rRNA inh 0.
For Cc1oc2cc(OCC(=O)O)ccc2c(=O)c1Oc1ccccc1 the results were proKLK7 act -1, FGF22 binding 0, ADAM17 inh -5, Ecoli rRNA inh 1 and ADAM10 inh -7.
For CC1(C(=O)NS(=O)(=O)c2ccc(Cl)cc2)CCN1C(=O)C1(c2ccc(Cl)cc2)CC1 (centres undefined) the results were proKLK7 act 0, FGF22 binding 0, ADAM17 inh -2 and ADAM10 inh -10.
`CCOc1ccc(CN2CCN(Cc3cc4ccccc4[nH]3)CC2CCO)cc1` (centres undefined) gave proKLK7 act 0, FGF22 binding 43*, ADAM17 inh -3 and ADAM10 inh -11.
CN(C)c1nn2c(-c3ccccc3)nnc2o1 was read as proKLK7 act 1, FGF22 binding 43*, ADAM17 inh 2, Ecoli rRNA inh -4 and ADAM10 inh 8.
CCN(CC)c1ccc(N=Cc2ccccc2[N+](=O)[O-])cc1 was read as proKLK7 act 0, FGF22 binding -1, ADAM17 inh 1, Ecoli rRNA inh -32* and ADAM10 inh 0.
COC(=O)[C@@H]1[C@@H](CO)[C@@H]2Cn3c(ccc(C4=CCCCC4)c3=O)[C@@H]2N1Cc1cccnc1 was read as Ecoli rRNA inh 1.
For Cc1c(C(=O)NN)nn(-c2ccc(Cl)cc2)c(=O)c1C#N the results were proKLK7 act -2, FGF22 binding 0, ADAM17 inh -4, Ecoli rRNA inh -16* and ADAM10 inh 3.
N=C1/C(=C/c2ccco2)C(=O)N=C2SC(CC(=O)N3CCCC3)=NN12 was read as proKLK7 act -1, FGF22 binding 0, ADAM17 inh -15, Ecoli rRNA inh 1 and ADAM10 inh -39.
CCOC(=O)N1CCN(C(=O)C2CCN(C(=O)c3ccccc3C)CC2)CC1 was read as proKLK7 act 0, FGF22 binding 1.4*, ADAM17 inh -1, Ecoli rRNA inh 9 and ADAM10 inh -6.
For S=c1[nH]nc(-c2ccc(Br)cc2)n1-c1ccc2c(c1)OCCO2 the results were proKLK7 act 0, FGF22 binding 0, ADAM17 inh 6, Ecoli rRNA inh -14* and ADAM10 inh 14.
Cc1ccc(C(=O)Cn2nnc3ccccc32)cc1 was read as proKLK7 act 0, ADAM17 inh 2 and ADAM10 inh -2.
For COc1ccc(NC(=O)N(C)C[C@H]2Oc3c(NC(=O)c4ccc(-c5nccs5)cc4)cccc3C(=O)N([C@H](C)CO)C[C@@H]2C)cc1 the results were FGF22 binding 0 and Ecoli rRNA inh -2.
C#CCOCCOCCOCCNc1nc(N2CCN(C(=O)[C@H]([C@@H](C)O)n3cc(CCCCN)nn3)CC2)nc(N2CCN(C(=O)[C@H](CCCCN)n3cc(CCCC)nn3)CC2)n1 was read as proKLK7 act 0, FGF22 binding 0, ADAM17 inh -3, Ecoli rRNA inh 8 and ADAM10 inh 1.
`C=CCNc1nc(Cl)nc(Nc2ccc(OC)cc2OC)n1` gave proKLK7 act 0, FGF22 binding 43*, ADAM17 inh 0, Ecoli rRNA inh 10 and ADAM10 inh 0.
Screening CCC(=O)N1CC2(C1)CN(C(=O)CN1CCOCC1)[C@@H](CO)c1[nH]c3cc(OC)ccc3c12 returned Ecoli rRNA inh 4.
`COCCCn1c(SCCc2ccccc2)nc2cc(OC)c(OC)cc2c1=N` gave proKLK7 act 0, FGF22 binding 0, ADAM17 inh 5, Ecoli rRNA inh -41* and ADAM10 inh 0.
N#C/C(=C\Nc1ccc(Cl)cn1)S(=O)(=O)c1ccccc1 was read as proKLK7 act -1, FGF22 binding 0, ADAM17 inh -1, Ecoli rRNA inh -35* and ADAM10 inh -5.
CNC(=O)c1ccsc1NC(=O)c1ccc(Cl)s1 was read as proKLK7 act 0, FGF22 binding 0, ADAM17 inh -2, Ecoli rRNA inh -28* and ADAM10 inh -8.
Screening COCCN(C(=O)CSc1nnc(-c2ccccc2F)n1C)c1c(N)n(Cc2ccccc2)c(=O)[nH]c1=O returned proKLK7 act 0, FGF22 binding 43*, ADAM17 inh -3 and ADAM10 inh -1.
`Cc1cccc(C2NC(=O)c3ccccc3N2)c1` (centres undefined) gave proKLK7 act 0, FGF22 binding 0, ADAM17 inh -10, Ecoli rRNA inh 14 and ADAM10 inh -23.
For C[C@H](CO)N1C[C@H](C)[C@H](CN(C)Cc2ccncc2)OCCCC[C@H](C)Oc2ccc(NC(=O)c3ccncc3)cc2C1=O the results were FGF22 binding 0 and Ecoli rRNA inh -4.
For CCOC(=O)N1CCC(NC(=O)c2ccc3c(c2)N(Cc2ccc(C)cc2)CCS3)CC1 the results were proKLK7 act -12, FGF22 binding 0, ADAM17 inh -49, Ecoli rRNA inh -2 and ADAM10 inh -253.
For O=C(NCC(c1ccco1)N1CCCCC1)c1ccc(NS(=O)(=O)c2ccc(F)cc2)cc1 (centres undefined) the results were proKLK7 act 0, FGF22 binding 0, ADAM17 inh 0, Ecoli rRNA inh -20* and ADAM10 inh -11.
`CCCCC[C@@H](/C=C/C1C(=O)C=C[C@H]1C/C=C\CCCC(=O)OC)OC(C)=O` (some centres undefined) gave proKLK7 act 0, FGF22 binding -1, ADAM17 inh -3, Ecoli rRNA inh -23* and ADAM10 inh -5.
